KCNH2 3.1 inh – KCNH2 3.1 (human) potassium channel inhibition; U2OS KCNH2 3.1, thallium flux FluxOr; active compounds read low; activity change, % (tested at about 1.8 µM); 0.95% of 340,000 active; AID 720553;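 active means maximum activity change below -70%; inconclusive means maximum activity change from -70% to -50%; inactive means maximum activity change above -50%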;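 further: thallium influx rate constant from kinetic fluorescence after stimulation buffer; on the % scale 0 is the no-effect control and ±100 the full control effect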
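Kinetic fluorescence (2 min after stimulation buffer) measures Tl+ influx through KCNH2 3.1 expressed by viral transduction in U2OS cells; the rate constant is normalized against DMSO controls serving as positive and negative references.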
KB-3-1 tox – kills parental KB-3-1 adenocarcinoma cells. KB-3-1 viability, CellTiter-Glo ATP luminescence, 72 h. Potency, µM (titrated, usually from 46.1 µM), hits mostly cytotoxic. 1.4% of 400,000 active; further: potency means the concentration at half of the fitted maximal effect; on the % scale 0 is the no-effect control and ±100 the full control effect; nearly all actives have a fitted effect of over 60% in size
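72 h, 37 °C compound treatment of KB-3-1 parental cells; CellTiter-Glo added, 10 min, luminescence read. Data corrected against DMSO-only plates and normalized before curve fitting.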
hERG WT inh – inhibitors of human wildtype KCNH2 potassium channel. U2OS, BacMam KCNH2, thallium flux FluxOr; active compounds read low. activity change, % at 1.84 µM. 0.37% of 340,000 active. Q12809;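 active means maximum activity change below -70%; inconclusive means maximum activity change between -70% and -50%; inactive means maximum activity change above -50%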; further: on the % scale 0 is the no-effect control and ±100 the full control effect
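U2OS cells were transduced with wild-type KCNH2 virus (2.03 x 10^8 / mL) for 4 h at room temperature, then cultured overnight at 37 C. Thallium flux was read with FluxOr dye. Rate constants were normalized to DMSO controls.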
SW480 rerep – inducers of DNA re-replication in SW480 colon cancer cells; AID 624297; 1.8% of 340,000 active; Potency, µM (series often up to 46.1 µM), without a hit: at the highest dose re-replication activation, actives largely listed as activators; SW480 DNA re-replication, Hoechst DNA content imaging, 48 h; further: potency means the concentration at half of the fitted maximal effect; % of control where 0% means no effect; nearly all actives have a fitted effect of over 55% in size
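250 cells/well; 23 nL cpd via pin tool; 48 hr, 37 C, 5% CO2; Hoechst 40 min; imager read of total nuclear intensity, ex 405/em 500-530 nm.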
MCF10A rereplic – DNA re-replication induction in MCF 10a cells | Potency, µM (doses to about 46.1 µM), for the others: top-dose activity, positive = re-replication, hits mostly activators | MCF 10A DNA re-replication, Hoechst nuclear intensity, 48 h | AID 624296 | 2.9% of 350,000 active; further: potency means the concentration at half of the fitted maximal effect; % of control where 0% means no effect; nearly all actives have a fitted effect of over 50% in size
KB-V1 MDR tox – KB-V1 MDR subline cytotoxicity; AID 1347076; Potency, µM (top dose mostly 46.1 µM), hits mostly cytotoxic; 3.4% of 400,000 active; KB-V1 MDR cells viability, CellTiter-Glo, 72 h; further: potency means the concentration at half of the fitted maximal effect; on the % scale 0 is the no-effect control and ±100 the full control effect; nearly all actives have a fitted effect of over 60% in size
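Cytotoxicity via CellTiter-Glo luminescence after 72 h compound exposure at 37 degrees C. Cells: drug-selected KB-V1 line, DMEM phenol-red free plus 10% FBS. Compounds tested at multiple concentrations; normalized data fitted to concentration-effect curves.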
The depositor's hits bear a star. Rows were chosen to be rich in hits. Some 7.6% of all compounds tested hit in one or more screens of this group. Unless noted, the call rests on the fitted dose curve; in most records, active means well fitted curve in the direction sought with a large enough effect; inconclusive means small, poorly fitted or top-dose-only effect, or another doubt; inactive means no such curve, though single readings can be large; an effect the other way counts as inactive or inconclusive.

Screening CN(C(=O)c1cccnc1)c1nc(-c2ccccc2)cs1 returned KCNH2 3.1 inh 2, KB-3-1 tox inactive, hERG WT inh -4, SW480 rerep -2%, MCF10A rereplic 1% and KB-V1 MDR tox 21µM*.
`Cc1cc(C)c(NS(=O)(=O)c2ccc(-c3cnc(C4CC4)o3)cc2)c(C)c1` gave KB-3-1 tox 0.46µM* and KB-V1 MDR tox 2.1µM*.
`O=C(c1ccc(Cl)cc1)C1CCN(C(=O)c2ccc(F)cc2)CC1` gave KCNH2 3.1 inh 6, KB-3-1 tox inactive, hERG WT inh 7, SW480 rerep -18%, MCF10A rereplic 11% and KB-V1 MDR tox inconclusive.
Screening NS(=O)(=O)c1ccc(CCNC(=O)CSc2nc3ccccc3c(=O)n2CCC(=O)N2CCCCC2)cc1 returned KCNH2 3.1 inh 1, KB-3-1 tox inactive, hERG WT inh -5, SW480 rerep -35%, MCF10A rereplic 0.73µM* and KB-V1 MDR tox inactive.
CCn1nc(C(=O)OC(C(=O)c2c[nH]c3ccccc23)c2ccccc2)c2ccccc2c1=O (stereo not given) was read as KCNH2 3.1 inh -76*, KB-3-1 tox inactive, hERG WT inh -3, SW480 rerep 15%, MCF10A rereplic 2% and KB-V1 MDR tox 12µM*.
Screening COCCNC(=O)c1cnn2c(C(F)F)cc(-c3ccccc3)nc12 returned KCNH2 3.1 inh 13, KB-3-1 tox inactive, hERG WT inh -10, SW480 rerep 15µM*, MCF10A rereplic inconclusive and KB-V1 MDR tox inactive.
`Cc1cc(C)n(CC(=O)NNC(=O)COc2ccc(Cl)cc2Cl)n1` gave KCNH2 3.1 inh 19, KB-3-1 tox inactive, hERG WT inh -16, SW480 rerep 0%, MCF10A rereplic -4% and KB-V1 MDR tox inactive.
O=C(c1cnn2c(C(F)F)cc(C3CC3)nc12)N1CCCC1 was read as KCNH2 3.1 inh -99*, KB-3-1 tox inactive, hERG WT inh -3, SW480 rerep -3%, MCF10A rereplic 0% and KB-V1 MDR tox inactive.
`CC1CCCN(CCCOc2ccc(Cl)cc2Br)C1` (stereo not given) gave KCNH2 3.1 inh inconclusive, KB-3-1 tox inconclusive, hERG WT inh -27, SW480 rerep 6%, MCF10A rereplic inconclusive and KB-V1 MDR tox 16µM*.
For COc1cc(-c2nc3n(n2)C(c2ccc(F)cc2)C2=C(CCCC2=O)N3)cc(OC)c1OC (stereo not given) the results were KCNH2 3.1 inh -13, KB-3-1 tox inactive, hERG WT inh 7, SW480 rerep 1%, MCF10A rereplic -1% and KB-V1 MDR tox inactive.
O=C(CSc1ccccc1)N1CCN(C(=O)c2ccco2)CC1 was read as KCNH2 3.1 inh -7, KB-3-1 tox inactive, hERG WT inh 2, SW480 rerep -9%, MCF10A rereplic inconclusive and KB-V1 MDR tox inactive.
Screening Cc1c(C(=O)NC(c2ccccn2)C(F)(F)F)oc2c(F)cccc12 (stereo not given) returned KCNH2 3.1 inh 0, KB-3-1 tox inactive, hERG WT inh -3, SW480 rerep -5%, MCF10A rereplic 6% and KB-V1 MDR tox inactive.
Screening COc1cccc(C(NC(=O)c2ccccc2F)NC(=O)c2ccccc2F)c1 returned KCNH2 3.1 inh 0, KB-3-1 tox inactive, hERG WT inh -4, SW480 rerep -3%, MCF10A rereplic 11% and KB-V1 MDR tox inactive.
For CN1CCN(C(=O)c2ccc(S(=O)(=O)N(C)c3ccccc3)cc2)CC1 the results were KCNH2 3.1 inh 12, KB-3-1 tox inactive, hERG WT inh -4 and KB-V1 MDR tox inactive.
Screening COc1cc(-c2cnc3c(NC=O)cc(-c4ccc(C)cc4)cn23)cc(OC)c1OC returned KB-3-1 tox 0.16µM* and KB-V1 MDR tox 0.58µM*.
`O=C(CCCN1C(=O)/C(=C/c2cccc(Br)c2)SC1=S)Nc1ccccn1` gave KCNH2 3.1 inh -2, KB-3-1 tox 5.8µM*, hERG WT inh -24, SW480 rerep inconclusive, MCF10A rereplic inconclusive and KB-V1 MDR tox 15µM*.
Screening O=S(=O)(c1ccccc1)N1CCN(C(=S)Nc2ccccc2Cl)CC1 returned KCNH2 3.1 inh -9, hERG WT inh 24, SW480 rerep 18% and MCF10A rereplic -1%.
CCOC(=O)n1c(=O)n(C)c2ccc(Cl)cc21 was read as KCNH2 3.1 inh 6, KB-3-1 tox inconclusive, hERG WT inh -11, SW480 rerep -1%, MCF10A rereplic -10% and KB-V1 MDR tox 8.2µM*.
O=C(O)c1cccc(N2C(=O)c3ccc(C(=O)c4cccc([N+](=O)[O-])c4)cc3C2=O)c1 was read as KCNH2 3.1 inh -2, KB-3-1 tox inactive, hERG WT inh -12, SW480 rerep -5%, MCF10A rereplic 2% and KB-V1 MDR tox inactive.
For COc1ccc(Nc2nc(Nc3ccc(OC)cc3)nc(-n3[nH]c(=O)c(C)c3C)n2)cc1 the results were KCNH2 3.1 inh -21, KB-3-1 tox inactive, hERG WT inh -2, SW480 rerep 13%, MCF10A rereplic inconclusive and KB-V1 MDR tox 1.2µM*.
O=C(c1ccccc1)C1N=NCC1c1ccc(Cl)cc1 (stereo not given) was read as KCNH2 3.1 inh 3, KB-3-1 tox inactive, hERG WT inh 3, SW480 rerep 0%, MCF10A rereplic inconclusive and KB-V1 MDR tox inactive.
Screening Fc1ccccc1CNc1ncnc2sccc12 returned KCNH2 3.1 inh -3, KB-3-1 tox inactive, hERG WT inh -2, SW480 rerep -19%, MCF10A rereplic 7% and KB-V1 MDR tox inactive.
For Cc1ccc(S(=O)(=O)C(C#N)c2nc3ccccc3nc2N2CC(C)OC(C)C2)cc1C (stereo not given) the results were KCNH2 3.1 inh -6, KB-3-1 tox inactive, hERG WT inh -11, SW480 rerep inconclusive, MCF10A rereplic 15µM* and KB-V1 MDR tox inactive.
